TDP1 cell CPT: qHTS for Inhibitors of human tyrosyl-DNA phosphodiesterase 1 (TDP1): qHTS in cells in presence of CPT; 420,000 tested, 12% active; chicken DT40 Tdp1-/-;hTDP1 cells + 20 nM CPT, ATP luminescence, 48 h; Potency, µM (highest dose often 46.2 µM), for the others: at the highest dose activity change, negative = growth inhibition, actives largely listed as inhibitors; note: potency is the fitted concentration of half-maximal effect; nearly all actives have a fitted effect of over 55% in size
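Chicken DT40 Tdp1-/- cells complemented with human TDP1, 400 cells/well, exposed to compounds plus 20 nM camptothecin for at least 48 h at 37 C; viability read as ATP content by CellTiter-Glo luminescence.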
HT1080NT lethal: qHTS for induction of synthetic lethality in tumor cells producing 2HG: qHTS for the HT-1080-NT fibrosarcoma cell line; HT-1080-NT fibrosarcoma viability, CellTiter-Glo ATP luminescence, 48 h; Potency, µM (highest dose often 46.1 µM), for the others: top-dose activity, negative = less viability, hits mostly cytotoxic; 360,000 tested, 1.6% active; AID 686970, 2013;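 note: NT is the 2HG producing partner of a matched IDH1 knockdown line; potency is the fitted concentration of half-maximal effect; 0% = DMSO-treated cells and -100% = media-only wells without cells; nearly all actives have a fitted effect of over 55% in size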
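Viability of the 2HG-overproducing fibrosarcoma line after 48 hours of compound exposure at 37 degrees C was determined by luminescence with CellTiter-Glo, and concentration-effect curves were then fitted and categorized.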
TDP1 cell noCPT: qHTS for Inhibitors of human tyrosyl-DNA phosphodiesterase 1 (TDP1): qHTS in cells in absence of CPT. DT40 Tdp1-/- hTDP1 cells, no CPT, ATP luminescence, 48 h. Potency, µM (highest dose often 46.2 µM), for the others: at the highest dose activity change, negative = growth inhibition, hits mostly inhibitors. 420,000 tested, 15% active. AID 686978, 2013; note: potency is the fitted concentration of half-maximal effect; nearly all actives have a fitted effect of over 55% in size
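Compound effects on proliferation are scored in DT40 Tdp1-/-;hTDP1 cells in the absence of CPT. ATP levels (CellTiter-Glo luminescence) are recorded after a ≥48 hr, 37 °C incubation.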
IL-1B inflam inh: qHTS for Inhibitors of Inflammasome Signaling: IL-1-beta AlphaLISA Primary Screen; 360,000 tested, 4.7% active; AID 743279, 2014; THP-1 LPS/ATP IL-1B secretion, AlphaLISA, 16 h; active compounds read low; activity change, % at 57.5 µM; in the data active = activity change below about -50%; inconclusive = mostly about -30% to -49%
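THP-1 cells pretreated 1 hr with compounds (up to 57.5 uM final), then stimulated with LPS (250 ng/mL final) plus ATP (1.25 mM final); secreted IL-1B measured by AlphaLISA after 16 hr, decreased signal indicating inhibition.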
HT1080 IDH1KD tx: qHTS for induction of synthetic lethality in tumor cells producing 2HG: qHTS for the HT-1080-IDH1KD cell line | HT-1080 IDH1 knockdown viability, ATP luminescence, 48 h | Potency, µM (top dose mostly 46.1 µM), without a hit: top-dose activity, negative = toxicity, hits mostly cytotoxic | 360,000 tested, 2% active | AID 686971, 2013;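 note: potency is the fitted concentration of half-maximal effect; 0% = DMSO wells and -100% = cell-free medium wells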
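IDH1KD HT-1080 cells, 750/well, RPMI + 5% FBS; compound pinned after 2 h settling; 48 h, 37 °C; CellTiter-Glo luminescence; % activity normalised to DMSO and no-cell wells; curves fitted, classed by r2 and efficacy.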
Starred values were filed as active, the others as inactive; u = inconclusive; x = not tested or not shown; ! = not confirmed by another sample; [ ] = dose if it differs, or a comment. Hits are enriched below; roughly 19% of the tested compounds scored in any of these assays. Unless noted, calls come from the whole dose curve; as a rule, active = well fitted curve in the direction sought with a large enough effect; inconclusive = small, poorly fitted or top-dose-only effect, or another doubt; inactive = no such curve, though single readings can be large; an effect the other way counts as inactive or inconclusive. Unless noted, % is set by controls: 0 for no effect and ±100 for the full control effect.

SMILES | TDP1 cell CPT | HT1080NT lethal | TDP1 cell noCPT | IL-1B inflam inh | HT1080 IDH1KD tx
NC(=S)NN=Cc1nccc2c(N)cccc12 | 1.8µM* | u | 1.2µM* | 120 | u
CCC(C)(C)c1ccc(OCCN2C(=O)NC(C)(C)C2=O)cc1 | u | -10% | u | 15 | -7%
CCCCNC(=O)c1nc(C2CCNCC2)oc1-c1ccccc1 | u | -1% | u | -21 | -1%
CCN(CC)c1nc(N2CCN(CCO)CC2)nc2ccccc12 | 10% | -5% | u | -7 | 4%
COc1ccc(CN2CCN(Cc3cccc(Oc4ccccc4)c3)CC2)c(OC)c1OC | u | u | u | -89* | -16%
O=C1c2cccc3cc([N+](=O)[O-])cc(c23)C(=O)N1CCN1CCCC1 | 0.21µM* | u | 0.13µM* | -98* | 2.3µM*
Cc1cc(NC(=O)CSCC(=O)OCC(=O)c2cccc(Br)c2)no1 | u | 5% | 10% | 0 | 11%
CCN(CC)C(=O)N1c2ccccc2C=Cc2ccccc21 | 9.2µM* | -19% | 10µM* | 0 | u
COc1ccc2c(CNCc3cccs3)c(C(=O)O)n(Cc3cccc(F)c3)c2c1 | -8% | x | u | x | x
Cc1cc(OCC(=O)Nc2c(C(=O)c3ccccc3)oc3ccccc23)cc(C)c1Cl | 10% | x | 2% | x | x
CCOC(=O)[C@@H](NC(=O)CC[C@H]1O[C@@H](n2ccc(=O)[nH]c2=O)[C@H](O)[C@@H]1O)C(C)C | -1% | 4% | 31% | 18 | 9%
O=C(c1cccs1)N1CCC(c2nc(-c3ccc(S(=O)(=O)N4CCOCC4)cc3)no2)CC1 | u | -6% | 18µM* | -7 | -28%
Cc1nc2c(-c3ccccc3)c(C)nn2c(SCC(N)=O)c1Cc1ccccc1 | u | -1% | u | 12 | 0%
COc1ccc(OC)c2c1C(=O)c1ccccc1C2=O | -9% | -8% | -29% | -16 | -15%
CCn1c(SC)nnc1-c1sc2cc(Cl)ccc2c1Cl | 16µM* | -17% | u | u | -29%
Cc1noc(C)c1NC(=O)Nc1cccc2c1O[C@H](CN(C)C(=O)Nc1ccc3c(c1)OCO3)[C@@H](C)CN([C@H](C)CO)C2=O | 6% | 5% | 3% | -10 | 8%
NC(=O)CN(c1ccc(Oc2ccccc2)cc1)S(=O)(=O)c1ccccc1 | 21µM* | -4% | u | 17 | -13%
Cc1[nH]n(-c2ccccc2)c(=O)c1/C=N/N1C(=O)c2cccc3cccc(c23)C1=O | u | u | 16µM* | 83 | u
Cc1c(F)cccc1NS(=O)(=O)c1ccc(N2CCCC2=O)cc1 | 23% | 7% | -17% | 12 | 8%
Cn1c(-c2ccc(F)cc2)cnc1NCc1cccc([N+](=O)[O-])c1 | u | 5% | u | u | -1%
CNC(=O)c1sc(-c2ccccn2)nc1C | 4% | 24% | 10% | -8 | 17%
COc1ccc(NC(=O)CSc2nnc(-c3cnccn3)n2C)cc1OC | 0% | 14% | 13% | -17 | 2%
O=C(Nc1ccc(Cl)cc1)C1CCCN(c2ncnc3c2nc2n3CCCCC2)C1 (stereo not given) | 23µM* | u | 18µM* | -59* | u
Cc1ccc(C(=O)N2c3nc(-c4ccco4)nn3C3(CCCCC3)[C@@H]3CCCC[C@@H]32)cc1 | 16µM* | x | 15µM* | x | x
O=C(Nc1ccccc1C(=O)NC(Cc1ccccc1)C(=O)NC1CCCCC1)c1ccccc1 (stereo not given) | u | -7% | 26µM* | 18 | -3%
SMILES | TDP1 cell CPT | HT1080NT lethal | TDP1 cell noCPT | IL-1B inflam inh | HT1080 IDH1KD tx
Cc1ccc(S(=O)(=O)N(C)c2c(C)ccc(S(=O)(=O)N3CCN(C)CC3)c2C)cc1 | -9% | -4% | u | 1 | -2%
COc1ccc(C(=O)/C=C/c2ccc(N(C)C)cc2)c(OC)c1 | 7.3µM* | u | 10µM* | -100* | u
Cc1ccccc1OCC(=O)Nc1cccc(N(C)S(C)(=O)=O)c1 | -22% | 2% | -29% | 9 | 13%
Cc1nn(C)c(C)c1S(=O)(=O)N(CC(=O)N1CCN(c2ccccc2)CC1)c1ccc(C(C)C)cc1 | 16µM* | x | 16µM* | x | x
O=C(CSc1cn(CCNC(=O)c2ccccc2F)c2ccccc12)Nc1ccc2c(c1)OCCO2 | 23µM* | x | 16µM* | x | x
CC1CC(C)CN(c2ncc3c(n2)CC(c2ccc(Cl)cc2)CC3=O)C1 (stereo not given) | u | 3% | 8.2µM* | -12 | 1%
O=C(Cc1cccs1)NNC(=S)NC(=O)c1ccc(F)c(F)c1 | 21µM* | -1% | u | 30 | 13%
C=CCc1cccc(/C=N/NC(=O)CNc2cccc3ccccc23)c1O | 4.6µM* | u | 5.8µM* | 28 | u
Cn1c(CCc2nc3ccccc3[nH]2)nnc1SCC#N | -17% | -3% | -17% | 0 | 2%
CCOC(=O)Cc1csc2nc(-c3ccccc3)nn12 | -11% | 1% | u | 24 | 5%
CC(=O)Nc1ccc(S(=O)(=O)Nc2ccc3c(c2)OCCO3)cc1 | u | 1% | 7.3µM* | 11 | -4%
COc1ccc(CCNC(=O)c2ccc3c(c2)N(Cc2ccccc2C)C(=O)c2ccccc2S3)cc1OC | 3.3µM* | x | 3.7µM* | x | x
CC(=O)c1ccc(OCCOc2ccc(Cl)c3cccnc23)cc1 | -7% | 20% | -7% | 18 | 21%
COc1ccccc1-c1noc2ncnc(Nc3cccc(C)c3C)c12 | u | 0% | u | 8 | 3%
O=C(CN1CCCN(Cc2ccccc2Cl)S1(=O)=O)Nc1ccc2c(c1)OCCO2 | u | x | -25% | x | x
CSCC(C)N1CCC(CO)(CCCc2ccccc2)CC1 (stereo not given) | 2% | -16% | -24% | 9 | -2%
O=C(c1ccc(F)cc1)N1CCC(c2nc3ccccc3s2)CC1 | -30% | x | u | x | x
Cn1c(=O)c(CCc2ccccc2)nc2cnc(OCc3ccccc3)nc21 | 12% | x | -7% | x | x
N#C/C(=C\c1ccc(Oc2ccc(C(F)(F)F)cc2[N+](=O)[O-])cc1)c1nc2ccccc2[nH]1 | -74% | -8% | 21µM* | -13 | -8%
CN1CCC(=C2c3ccccc3C=Cc3ccccc32)CC1 | 30µM*! | u | 27µM*! | u | 11%

Source: PubChem BioAssay (National Center for Advancing Translational Sciences (NCATS))
